{
  "source": "PubChem BioAssay (NCATS)",
  "note": "Several values for one entry are separate records, joined by “and”; a condition that tells them apart may be missing. Equal entries are not always repeated. Records with an inconclusive call do not appear. Where a call stands in place of a potency, no number is given. A number with no mark means an inactive call. Activity calls are given as the source filed them. Calls come from the whole dose curve; as a rule, active = well fitted cell-killing curve with a large enough effect; inconclusive = small, poorly fitted or top-dose-only effect; inactive = flat fitted curve, though single readings scatter. Potency is the fitted concentration of half-maximal effect.",
  "data": [
    {"experiment": "qHTS of pediatric cancer cell lines to identify multiple opportunities for drug repurposing: Primary screen for BT-12 cells (AID 1347101); note: nearly all actives have a fitted effect of over 25% in size", "details": "BT-12 viability, CellTiter-Glo luminescence, 48 h; series mostly up to 57.3 µM; activity change, negative = cytotoxic: at the top concentration", "source_text": "Drug repurposing or repositioning has been offered as a strategy for drug development in oncology programs. This approach has special potential for childhood cancers and other rare or orphan diseases, where the expected return on new drug development has been a disincentive to pharmaceuticals.\nIn this project we exploit the poly-pharmacology of drugs to discover new indications via phenotypic screening of a panel of 19 well-characterized cell lines derived from solid tumors seen in children and adolescents. The goal is to identify approved drugs with previously unrecognized anticancer properties that has the potential to reveal new mechanisms and biological processes involved in carcinogenesis or drug resistance. We employed a titration-based paradigm (quantitative high-throughput screening or qHTS), where all compounds were tested at multiple concentrations for their effect on cell viability. Concentration-response curves (CRCs) were derived directly from the primary screen, and both potency and efficacy values were used to identify compounds with robust bioactivity profiles. We screened the NIH Chemical Genomics Center (NCGC) Pharmaceutical Collection (NPC) and Mechanism Interrogation Plate (MIPE) small molecule collections of approved and investigational compounds against these cell lines; and measured metabolically active cells after 48 hours of compound treatment as a proxy for cell viability.\nAssay Submitter: Nathalia J. Martinez, National Center for Advancing Translational Sciences, National Institutes of Health, Rockville, MD, USA; email: natalia.martinez@nih.gov\n[1] Shen, M et al. Quantitative high-throughput phenotypic screening of pediatric cancer cell lines identifies multiple opportunities for drug repurposing. Oncotarget 2017 Dec 19;9(4):4758-4772. PMID 29435139.\nThe cells were obtained from University of North Carolina (UNC), Pediatric Preclinical Testing Program (PPT), and Coriell Institute (CI).\nqHTS cell viability assay:\nCells were assayed in growth media at a density of 500-1,000 cells/well. Five microliters of cells were dispensed into 1,536-well, white, solid-bottom, TC-treated plates (Greiner Bio One) using a multidrop dispenser and incubated at 37 degrees C, 5% CO2, under a humidified atmosphere for 5 hours. Twenty-three nanoliters of compounds and controls (neutral control DMSO or positive control bortezomib at final concentration of 2.3 µM) were subsequently transferred by Kalypsys pintool. For primary screens, the MIPE collection was tested at 11-point dilutions (final concentrations range from 0.78 nM to 46 µM) and the NPC collection at 8-point dilutions (final concentrations range from 0.59 nM to 46 µM). Compounds tested in follow-up screens were assayed at 11-point dilutions. Cells were incubated for 48 hours, followed by addition of 3 µL of CellTiter-Glo (Promega). After a 15 min incubation at room temperature, samples were analyzed for luminescence intensity using a ViewLux High-throughput CCD imager equipped with clear filters.", "values": [
      {"smiles": "O=C(O)c1cccnc1", "Potency": "inactive"},
      {"smiles": "CC(=O)Oc1ccccc1C(=O)Nc1ncc([N+](=O)[O-])s1", "Potency": "39.5 µM (active) and 21.9 µM (active)"},
      {"smiles": "CCOc1cc(N)c(Cl)cc1C(=O)NCC1CN(Cc2ccc(F)cc2)CCO1", "note": "(stereo not given)", "activity change, negative = cytotoxic": "3.34%"},
      {"smiles": "CC(C)(Sc1cc(C(C)(C)C)c(O)c(C(C)(C)C)c1)Sc1cc(C(C)(C)C)c(O)c(C(C)(C)C)c1", "Potency": "inactive"},
      {"smiles": "NC(=O)c1ccc2[nH]ccc2c1", "activity change, negative = cytotoxic": "-4.05%"},
      {"smiles": "Nc1nc(N)nc(-c2cc(Cl)ccc2Cl)n1", "Potency": "inactive"},
      {"smiles": "Cc1ccnc2c1NC(=O)c1cccnc1N2C1CC1", "Potency": "inactive"},
      {"smiles": "O=c1cc(O)c(Cl)c[nH]1", "activity change, negative = cytotoxic": "7.81%"},
      {"smiles": "NS(=O)(=O)c1cc2c(cc1Cl)NC(C(Cl)Cl)NS2(=O)=O", "note": "(stereo not given)", "Potency": "inactive"},
      {"smiles": "O=C(O)CSCC(=O)NC1CCSC1=O", "note": "(stereo not given)", "Potency": "inactive"},
      {"smiles": "CC(C)(C)C(=O)OCOP(=O)(COCCn1cnc2c(N)ncnc21)OCOC(=O)C(C)(C)C", "Potency": "11 µM (active) and 17.2 µM (active)"},
      {"smiles": "Cc1nnc(C(=O)NC(C)(C)c2nc(C(=O)NCc3ccc(F)cc3)c(O)c(=O)n2C)o1", "Potency": "inactive"},
      {"smiles": "O[C@@H](CNC[C@H](O)[C@H]1CCc2cc(F)ccc2O1)[C@@H]1CCc2cc(F)ccc2O1", "Potency": "27.3 µM (active)"},
      {"smiles": "C[C@@H](CN1CC(=O)NC(=O)C1)N1CC(=O)NC(=O)C1", "activity change, negative = cytotoxic": "-5.31%"},
      {"smiles": "CCCN[C@H]1CCc2nc(N)sc2C1", "Potency": "inactive"},
      {"smiles": "CCC(=O)O[C@]1(C(=O)SCF)[C@H](C)C[C@H]2[C@@H]3C[C@H](F)C4=CC(=O)C=C[C@]4(C)[C@@]3(F)[C@@H](O)C[C@@]21C", "Potency": "inactive"},
      {"smiles": "CCn1cc(C(=O)O)c(=O)c2cc(F)c(N3CCN(C)CC3)cc21", "activity change, negative = cytotoxic": "4.95% [at 20.1 µM]"},
      {"smiles": "C[C@]12C=CC(=O)C=C1CC[C@@H]1[C@@H]2C(=O)C[C@@]2(C)[C@H]1CC[C@]2(O)C(=O)CO", "activity change, negative = cytotoxic": "4.81%"},
      {"smiles": "CC1(C)[C@H](C(=O)O)N2C(=O)C[C@H]2S1(=O)=O", "Potency": "inactive"},
      {"smiles": "NC(=O)c1cccnc1", "Potency": "inactive"},
      {"smiles": "CC(N)C12CC3CC(CC(C3)C1)C2", "note": "(stereo not given)", "Potency": "inactive"},
      {"smiles": "Cn1c(=O)c2c(ncn2CC(O)CO)n(C)c1=O", "note": "(stereo not given)", "Potency": "inactive"},
      {"smiles": "COCCCOc1cc(C[C@@H](C[C@H](N)[C@@H](O)C[C@H](C(=O)NCC(C)(C)C(N)=O)C(C)C)C(C)C)ccc1OC", "Potency": "inactive"},
      {"smiles": "CNC(=O)c1cc(Oc2ccc(NC(=O)Nc3ccc(Cl)c(C(F)(F)F)c3)cc2)ccn1", "Potency": "17.2 µM (active)"},
      {"smiles": "COc1ccc(-c2ccc3cc(C(=O)O)ccc3c2)cc1C12CC3CC(CC(C3)C1)C2", "Potency": "inactive"},
      {"smiles": "CC(C)OC(=O)C(C(=O)OC(C)C)=C1SC=CS1", "activity change, negative = cytotoxic": "1.9%"},
      {"smiles": "COc1cc([C@@H]2c3cc4c(cc3[C@H](O)[C@H]3COC(=O)[C@H]23)OCO4)cc(OC)c1OC", "Potency": "55 nM (active) and 1.9 nM (active)"},
      {"smiles": "COc1cc(NS(=O)(=O)c2ccc(N)cc2)nc(OC)n1", "Potency": "inactive"},
      {"smiles": "CNNCc1ccc(C(=O)NC(C)C)cc1", "Potency": "inactive"},
      {"smiles": "CN1CCN(c2c(F)cc3c(=O)c(C(=O)O)cn4c3c2OCN4C)CC1", "Potency": "inactive"},
      {"smiles": "CO[C@@H]1[C@@H](OC(N)=O)[C@@H](O)[C@H](Oc2ccc3c(O)c(NC(=O)c4ccc(O)c(CC=C(C)C)c4)c(=O)oc3c2C)OC1(C)C", "Potency": "inactive"},
      {"smiles": "Nc1nc(N)c2nc(CNc3ccc(C(=O)NC(CCC(=O)O)C(=O)O)cc3)cnc2n1", "note": "(stereo not given)", "Potency": "0.0485 µM (active)"},
      {"smiles": "COc1cc(NCc2ccc3nc(N)nc(N)c3c2C)cc(OC)c1OC", "Potency": "2.17 µM (active) and 55 nM (active)"},
      {"smiles": "CCN1CCCC1CNC(=O)c1cc(S(N)(=O)=O)ccc1OC", "note": "(stereo not given)", "activity change, negative = cytotoxic": "14.4%"},
      {"smiles": "CCCOc1ccc(C(=O)OCCN(CC)CC)cc1N", "Potency": "inactive"},
      {"smiles": "C1CCC(C(CC2CCCCN2)C2CCCCC2)CC1", "note": "(stereo not given)", "Potency": "5.5 µM (active) and 30.6 µM (active)"},
      {"smiles": "CCCc1cc(C(N)=S)ccn1", "Potency": "inactive"},
      {"smiles": "O=S(=O)(O)CCS", "Potency": "inactive"},
      {"smiles": "Nc1nc(=S)c2[nH]cnc2[nH]1", "Potency": "8.71 µM (active) and 7.69 µM (active)"},
      {"smiles": "CNS(=O)(=O)Cc1ccc2[nH]cc(CCN(C)C)c2c1", "Potency": "inactive"}
    ]}
  ]
}
